Assay results published in PubChem BioAssay.
The source made the active and inactive calls.

Assays:
[1] = test system: Human papillomavirus type 1a protein E7 (residues 44-93); assay: small molecules binding HPV E7 44-93 – biochemical, small-molecule microarray, residues 44-93, 635 nm fluorescence, primary screen (AID 1108); conditions: fluorescence 635 nm, higher = more signal;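 further: E7 fragment applied at 1 µg/mL in TBST for 1 h at 4 C; score combines spot fluorescence with its signal to noise ratio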
[2] = hepatitis C replication reporter changes, two-sided – Huh7 cells, luciferase reporter, HCV replication inhibitor project, primary screen (AID 1109); conditions: Huh7 HCV replicon luciferase reporter, 48 h; higher = more signal;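 further: huh7 hepatoma cells harbouring a luciferase neomycin HCV replicon reporter; luciferase luminescence as measure of HCV replicon replication; test concentration not given here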
[3] = target: Left-right determination factor 2 (Homo sapiens) (UniProt O00292); assay: small molecules binding LEFTY2 protein – biochemical, small-molecule microarray, 635 nm fluorescence scan, primary screen (AID 1110); conditions: higher = more signal
Sequence of Left-right determination factor 2 (Homo sapiens) (O00292 whole entry, looked up): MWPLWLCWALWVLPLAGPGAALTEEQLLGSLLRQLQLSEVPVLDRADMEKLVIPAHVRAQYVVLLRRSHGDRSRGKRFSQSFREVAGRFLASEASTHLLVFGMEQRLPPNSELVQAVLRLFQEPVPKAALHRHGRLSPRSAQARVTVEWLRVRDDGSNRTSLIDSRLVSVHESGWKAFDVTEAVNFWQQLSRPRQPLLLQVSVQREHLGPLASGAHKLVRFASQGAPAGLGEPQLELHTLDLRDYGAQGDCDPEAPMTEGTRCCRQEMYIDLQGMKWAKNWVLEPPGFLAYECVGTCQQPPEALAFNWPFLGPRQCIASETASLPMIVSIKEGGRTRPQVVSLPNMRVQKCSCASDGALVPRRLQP

[4] = target: Calmodulin-1 (Homo sapiens) (UniProt P0DP23); assay: small molecules binding calmodulin-1 with EGTA – biochemical, small-molecule microarray, Cy5-labelled CALM1, profiling panel (AID 1111); conditions: Cy5-CALM1 binding fluorescence, higher = more signal;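 further: labelled calmodulin applied in Tris saline Tween buffer holding calcium plus EGTA and DTT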
[5] = target: Calmodulin-1 (Homo sapiens) (UniProt P0DP23); assay: small molecules binding Ca-loaded calmodulin-1 – biochemical, small-molecule microarray, Cy5-labelled CALM1, plus calcium, artefact control for SMM control-protein annotation, profiling panel (AID 1112); conditions: Cy5-CALM1 binding fluorescence, higher = more signal;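 further: score merges spot fluorescence with signal to noise from triplicate slides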
[6] = probe aWnt5a binding to arrayed compounds – biochemical, biotinylated probe, 635/667 nm fluorescence, primary screen (AID 1113); conditions: small-molecule microarray, higher = more signal;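 further: score merges 667 nm fluorescence intensity with signal-to-noise per printed feature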
[7] = probe aShh binding to arrayed compounds – biochemical, biotinylated probe, 635/667 nm fluorescence, primary screen (AID 1114); conditions: small-molecule microarray, higher = more signal;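 further: probe is biotin-labelled aShh protein from a stem cell growth factor screen; measures binding of labelled protein to compounds printed on the slide; score merges feature fluorescence at 667 nm with signal-to-noise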
[8] = probe aNog binding to arrayed compounds – biochemical, biotinylated probe, 635/667 nm fluorescence, primary screen (AID 1115); conditions: small-molecule microarray, higher = more signal;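 further: probe is biotinylated aNog protein used at 0.15 µg/mL for 1 h at 4 C; z-score combines 667 nm fluorescence of each spot with its signal to noise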
[9] = target: Torsin-1A-interacting protein 1 (Homo sapiens) (UniProt Q5JTV8); assay: compound microarray binding of lysate hLAP1 – cell lysate, small-molecule microarray, COS7 lysate, 635/667 nm fluorescence, primary screen (AID 1116); conditions: 635 nm fluorescence, higher = more signal
Sequence of Torsin-1A-interacting protein 1 (Homo sapiens) (Q5JTV8 whole entry, looked up): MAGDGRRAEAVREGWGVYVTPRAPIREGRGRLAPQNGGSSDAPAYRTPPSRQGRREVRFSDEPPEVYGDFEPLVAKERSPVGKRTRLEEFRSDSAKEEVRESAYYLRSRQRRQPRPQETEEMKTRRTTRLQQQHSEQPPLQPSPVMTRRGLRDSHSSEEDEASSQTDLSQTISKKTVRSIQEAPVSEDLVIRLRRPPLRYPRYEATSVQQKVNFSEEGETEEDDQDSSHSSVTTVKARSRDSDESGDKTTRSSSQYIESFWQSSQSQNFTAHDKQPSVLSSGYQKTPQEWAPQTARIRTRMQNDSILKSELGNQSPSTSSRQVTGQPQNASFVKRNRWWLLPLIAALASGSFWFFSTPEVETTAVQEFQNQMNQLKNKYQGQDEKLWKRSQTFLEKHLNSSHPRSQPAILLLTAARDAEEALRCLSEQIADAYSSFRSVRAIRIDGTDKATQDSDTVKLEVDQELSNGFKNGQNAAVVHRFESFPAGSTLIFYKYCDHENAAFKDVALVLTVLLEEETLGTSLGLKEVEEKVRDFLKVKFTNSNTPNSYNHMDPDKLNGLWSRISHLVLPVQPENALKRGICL

[10] = target: Alpha-bungarotoxin (Bungarus multicinctus) (UniProt P60615); assay: compounds binding labelled alpha-BTX control protein – biochemical, small-molecule microarray, Alexa647 label, 635/667 nm fluorescence, artefact control for SMM control protein annotation, profiling panel (AID 1117); conditions: alpha-BTX-A647 binding fluorescence, higher = more signal
Sequence of Alpha-bungarotoxin (Bungarus multicinctus) (P60615 whole entry, looked up): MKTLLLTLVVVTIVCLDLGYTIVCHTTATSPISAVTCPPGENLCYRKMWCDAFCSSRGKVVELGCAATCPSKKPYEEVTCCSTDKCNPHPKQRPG

Albumin (Bos taurus) = Albumin (Bos taurus) (UniProt P02769); assay: compounds binding labelled BSA control protein – biochemical, small-molecule microarray, Alexa647 label, 635/667 nm fluorescence, artefact control for SMM control protein annotation, profiling panel (AID 1118); conditions: BSA-A647 binding, fluorescence 635 nm, higher = more signal;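 further: score merges 667 nm emission intensity and signal-to-noise per printed compound spot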
Sequence of Albumin (Bos taurus) (P02769 whole entry, looked up): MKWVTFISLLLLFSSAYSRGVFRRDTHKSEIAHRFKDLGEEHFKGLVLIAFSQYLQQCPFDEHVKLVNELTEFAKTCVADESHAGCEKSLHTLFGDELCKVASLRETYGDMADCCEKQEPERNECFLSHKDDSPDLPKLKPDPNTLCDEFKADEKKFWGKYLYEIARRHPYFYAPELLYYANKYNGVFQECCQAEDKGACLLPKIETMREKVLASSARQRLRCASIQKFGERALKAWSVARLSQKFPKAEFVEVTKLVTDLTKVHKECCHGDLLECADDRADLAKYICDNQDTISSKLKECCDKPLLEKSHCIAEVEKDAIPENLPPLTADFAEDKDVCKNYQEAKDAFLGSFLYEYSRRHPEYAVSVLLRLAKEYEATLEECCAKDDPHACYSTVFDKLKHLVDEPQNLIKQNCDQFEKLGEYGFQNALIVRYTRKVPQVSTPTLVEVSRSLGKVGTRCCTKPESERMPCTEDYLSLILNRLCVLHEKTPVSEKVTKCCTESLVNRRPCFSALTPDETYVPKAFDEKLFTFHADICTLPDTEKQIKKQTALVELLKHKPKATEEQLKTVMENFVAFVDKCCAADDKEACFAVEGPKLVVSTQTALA

[11] = probe aXIP binding to arrayed compounds – biochemical, NeuroSMM set, 635/667 nm fluorescence, primary screen (AID 1119); conditions: small-molecule microarray, higher = more signal, called active from +8 up or from −8 down;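 further: probe is the protein aXip251-270 applied at 1 µg/mL to compound-printed slides; binding of probe to printed compounds measured as 667 nm fluorescence plus signal to noise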
[12] = probe aNOTCH3 binding on compound microarray – biochemical, small-molecule microarray, 635/667 nm fluorescence, primary screen (AID 1120); conditions: higher = more signal;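 further: probe is a biotin-tagged antibody raised against NOTCH3 rather than NOTCH3 protein; score merges spot fluorescence near 667 nm with spot signal to noise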
[13] = probe aNOTCH2 binding on compound microarray – biochemical, small-molecule microarray, 635/667 nm fluorescence, primary screen (AID 1121); conditions: higher = more signal;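 further: score merges feature fluorescence read at 667 nm with its signal to noise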
[14] = target: Carbonic anhydrase 2 (Homo sapiens) (UniProt P00918); assay: compounds binding carbonic anhydrase 2 – biochemical, small-molecule microarray, Alexa647-labelled CAII, profiling panel (AID 1122); conditions: CAII-A647 binding fluorescence, higher = more signal
[15] = COS7 lysate on small-molecule microarray, probe aHis, 635 nm (AID 1123); conditions: COS7 cell lysate, fluorescence, higher = more signal;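 further: z-score combines 667nm fluorescence intensity with signal-to-noise per printed compound spot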
[16] = probe aLAP1 signal on lysate-treated microarray – cell lysate, small-molecule microarray, COS7 lysate, primary screen (AID 1124); conditions: probe aLAP1, fluorescence, higher = more signal;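 further: lysate comes from COS7 cells expressing LAP1 and is applied at 0.3 µg/mL; score merges spot fluorescence near 667 nm with signal-to-noise over triplicate slides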
Sam68 (KHDRBS1) = assay: compounds binding KHDRBS1 protein – biochemical, small-molecule microarray, 635 nm fluorescence, primary screen (AID 1125); conditions: higher = more signal;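 further: score merges 667 nm channel intensity with signal to noise over triplicate slides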
[17] = test system: Chordin-like protein 2 (CHRDL2); assay: compounds binding chordin-like 2 – biochemical, small-molecule microarray, 635 nm fluorescence, primary screen (AID 1126); conditions: fluorescence 635 nm, higher = more signal;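 further: printed compound slides probed with Chrdl2 protein at 4 µg/mL for 1 h at 4 C; score merges 667 nm emission intensity with signal to noise over three replicate slides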
[18] = target: Concanavalin-A (Canavalia ensiformis) (UniProt P02866); assay: compounds binding concanavalin A lectin – biochemical, small-molecule microarray, Alexa647 label, 635 nm, artefact control for SMM control protein annotation, primary screen (AID 1127); conditions: ConA-A647 binding fluorescence, higher = more signal;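 further: z combines 667 nm emission intensity with signal-to-noise across three replicate slides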
Sequence of Concanavalin-A (Canavalia ensiformis) (P02866 whole entry, looked up): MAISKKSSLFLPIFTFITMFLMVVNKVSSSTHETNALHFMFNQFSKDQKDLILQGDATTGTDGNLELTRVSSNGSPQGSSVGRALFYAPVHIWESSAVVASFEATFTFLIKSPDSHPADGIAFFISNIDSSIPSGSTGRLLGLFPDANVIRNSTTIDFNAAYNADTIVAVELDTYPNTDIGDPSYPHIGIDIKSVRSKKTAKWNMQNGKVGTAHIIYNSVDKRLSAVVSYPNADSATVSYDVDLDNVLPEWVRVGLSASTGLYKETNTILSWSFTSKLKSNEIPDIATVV

Structure (SMILES)	composite z-score [1]	z-score [2]	composite z-score [3]	composite z-score [4]	composite z-score [5]	composite z-score [6]	composite z-score [7]	composite z-score [8]	composite z-score [9]	composite z-score [10]	composite z-score (Albumin (Bos taurus))	composite Z-score [11]	composite z-score [12]	composite z-score [13]	composite z-score [14]	composite z-score [15]	composite z-score [16]	composite z-score (Sam68 (KHDRBS1))	composite z-score [17]	composite z-score [18]
CO[C@H]1COC(=O)[C@@H]2CCCN2C(=O)[C@@H](C)COC(=O)CC=C[C@@H]1C	-1.03	-0.496	1.2	0.212	-0.823	-0.13	-0.0793	-0.0209	0.626	-1.16	-0.414	-0.275 (inactive)	-0.0647	-0.0907	-0.329	-0.641	0.359	0.474	1.4	0.75
COC(=O)[C@H](C)NC(=O)CCC1CC(OC(=O)NCc2ccc3c(c2)OCO3)CC2(CCCC(COC(=O)NCCOc3ccccc3)O2)O1 (stereo not given in full)	0.966	-0.424	0.581	-0.0874	-0.604	-0.129	-0.138	-0.283	0.267	0.83	0.469	0.794 (inactive)	0.14	-0.0889	0.356	0.508	0.114	1.3	0.344	0.906
C=CC[C@]1(C(=O)NCc2ccccc2)N=C(c2ccc(OCCCO)cc2)O[C@H]1c1ccccc1	1.46	-2.41	-0.778	0.392	-0.483	-0.0944	0.696	0.257	1.62	2.46	0.866	-0.275 (inactive)	0.0488	-0.123	0.69	2.65	0.308	1.28	-0.911	0.691
CCOC(=O)C1=CC[C@H]2C(=O)N(CC)C(=O)[C@@H]12	1.19	-2.13	0.444	-0.322	-0.485	-0.0236	0.329	-0.0184	0.184	0.431	0.343	0.806 (inactive)	0.0242	-0.0866	0.522	1.01	0.111	1.09	0.363	0.65
COc1ccc(OC[C@H]2Cc3c(-c4ccccc4)nc4c(c3CO2)CN(CCOc2ccccc2)CC4)cc1	1.22	-1.77	0.722	0.59	-0.243	-0.0399	0.0815	0.0637	0.423	1.13	0.445	0.812 (inactive)	0.0562	-0.108	0.234	0.678	0.379	1.07	0.419	1.08
CCCCCN1CC=CC23O[C@@H]4C=CCOC(=O)[C@@H]4[C@H]2C(=O)N(CCCCCCO)[C@@H]3C1=O (stereo not given in full)	-0.276	0.417	-2	-0.284	0.168	-0.0417	0.0796	0.293	1.9	-0.729	0.798	0.401 (inactive)	-0.306	-0.0811	0.81	0.629	0.902	-0.662	-1.21	-0.367
CCOC(=O)C[C@H]1[C@H](OC(=O)c2ccc(C(=O)c3ccccc3)cc2)[C@@H](NC(=O)c2ccc(-c3ccccc3)cc2)c2cc(OCCCO)ccc2N1C(=O)c1ccc2ccccc2n1	1.07	-0.91	0.757	-0.299	-0.766	0.0835	-0.317	-0.621	0.249	0.774	0.0279	0.228 (inactive)	0.0084	-0.101	0.0886	0.71	-0.142	1.31	0.611	0.844
CC(C)CN1CCc2nc(-c3ccccc3)c3c(c2CC1)CO[C@@H](C)C3	-0.749	-0.747	0.774	-0.268	-0.177	0.027	0.191	-0.138	0.12	0.405	-0.249	-0.002 (inactive)	0.154	-0.16	-0.143	-0.258	-0.673	-0.168	0.74	0.0721
O=C1O[C@@H](c2ccccc2)[C@@H](c2ccccc2)N2[C@@H](c3ccc(OCCO)cc3)[C@]3(C(=O)Nc4ccccc43)[C@@H](C(=O)N3CCN(c4ncccn4)CC3)[C@H]12	1.35	-2.4	0.773	0.0357	-0.355	-0.0685	0.0044	0.751	0.96	1.53	0.162	0.338 (inactive)	0.0824	-0.091	0.403	1.84	0.88	1.3	0.902	1.15
C[C@H](c1ccccc1)N1C(=O)[C@H]2[C@H]3[C@H](O)[C@H](O)CC(=O)[C@@H]3CC[C@H]2C1=O	-0.81	-1.22	0.417	-0.229	-0.465	-0.0495	-0.237	0.0638	-0.0506	0.3	0.493	0.17 (inactive)	0.148	-0.114	0.496	0.13	0.876	-0.0681	0.604	0.162
COc1ccc([Si](C)(C)[C@@H]2[C@@H](CC(=O)N3CCC[C@H]3CO)O[C@]3(C(=O)N(Cc4cccc(N5CCC5=O)c4)c4ccccc43)[C@H]2C)cc1	1.4	-2.1	0.162	0.504	-0.098	-0.0236	0.199	0.15	0.989	1.44	0.263	0.188 (inactive)	0.239	-0.0288	0.14	2.25	0.317	1.31	0.453	0.811
